Experimental data published in ChEMBL document CHEMBL3988442, “University of Dundee, Small-Polar-MMV Screening Library” (2021).
About 13,000 (27%) of roughly 48,000 compounds showed an effect of 50% or more. The list shows a part of the results.

System: Wolbachia pipientis
Assay: Anti-Wolbachia Cell-Based Screen
Format: functional
Design: scale not given: in the data most compounds retested in dose-response had high values
Settings: 5 µM

Row | Compound | Percent Effect [%]
1 | Cn1cccc1CN1CCC2(CC1)CCN(C(=O)c1cnccn1)CC2.O=C(O)C(F)(F)F | 3.989
2 | Cc1cc(CN2C[C@@H](N3CCN(C)CC3)[C@H]3OCCC[C@H]32)oc1C.O=C(O)C(F)(F)F.O=C(O)C(F)(F)F.O=C(O)C(F)(F)F | 8.988
3 | Cn1cnc(C(=O)N2CC3(CCN(S(=O)(=O)c4ccccc4)C3)C2)c1 | -0.5352
4 | O=C(C1CCCO1)N1CCC(n2cc(-c3ccc(F)cc3)nn2)CC1 (stereo unspecified) | -2.259
5 | O=C1Nc2ccccc2C12CCCN(Cc1ccc3c(c1)OCCO3)C2 (stereo unspecified) | -17.7
6 | Cn1cc(-c2cc(C(F)(F)F)n(CCCN)n2)cn1 | 106
7 | CCn1nnc2c1CCN(S(C)(=O)=O)C2COCc1ccccc1 (stereo unspecified) | -2.948
8 | CN(Cc1ccc2c(c1)OCO2)Cc1nc2c(cnn2C)c(=O)[nH]1 | 5.823
9 | Cc1nnc(NCCc2coc(-c3ccccc3)n2)c(C#N)c1C | -1.856
10 | CN(C)C(=O)N1CCc2ccc(=O)[nH]c2CC1 | -8.1
11 | CC(NS(N)(=O)=O)c1ccc(OCc2ccc(F)cc2)cc1 (stereo unspecified) | 111.6
12 | CCn1ccnc1CN1CCCC1c1c(C)nn(C)c1OC (stereo unspecified) | -25.16
13 | CCCn1ncc(CN(Cc2cccnc2)Cc2cccs2)c1C | 103.6
14 | Cc1nc2sccn2c1CNc1cc(C(=O)O)ccc1F | -0.08043
15 | O=C(c1ccc(SC(F)F)cc1)N1CCOCC1c1ncon1 (stereo unspecified) | 2.35
16 | CCc1cnc(C)nc1N1CCN(Cc2ccc(-c3cc[nH]n3)o2)CC1 | -14.59
17 | O=C(NCC(Cc1cccc(F)c1)n1cccc1)C1CC1 (stereo unspecified) | 6.756
18 | O=C1CCOCCN1Cc1ccc(C(F)(F)F)c(F)c1 | -2.892

Row | Compound | Percent Effect [%]
19 | O=C(NCC1(O)CCCCC1)c1coc(COc2cccc(F)c2)n1 | -6.674
20 | CC(C)(C)NS(=O)(=O)c1ccc(NC(=O)C2CC2)cc1 | -16.45
21 | Cc1cc(C(=O)N(CCN(C)C)Cc2ccc(Cl)cc2)no1 | -11.55
22 | Cc1nc[nH]c1CN1C[C@@H]2CC[C@H](C1)N(C(=O)CCNS(C)(=O)=O)C2 | -6.405
23 | CN1CCC(N2CCC(c3ccccc3C(=O)O)C2)CC1 (stereo unspecified) | 13.56
24 | COc1ccc(CC(=O)N(C)C2CCN(C)C2=O)cc1F (stereo unspecified) | -7.072
25 | CCN1CCCC(C)(C(=O)NCc2nccn2Cc2ccccc2)C1 (stereo unspecified) | 105.1
26 | Cc1oncc1C(=O)N1CCC(O)(CN2CCOCC2)C(C)(C)C1 (stereo unspecified) | 29.5
27 | O=C(Nc1ccccn1)c1nc(N2CCCC2)ncc1Cl | -4.003
28 | Nc1nccc(C2CN(Cc3ccc(-c4ccccc4C(=O)O)o3)C2)n1 | 91.52
29 | CC(C)Cc1nc(OCC(N)=O)c(C#N)c2c1CCC2 | 34.66
30 | CC(NC(=O)N(C)Cc1ccsc1)c1ccc2c(c1)CCC(=O)N2 (stereo unspecified) | -10.24
31 | CN1CCN(Cc2cnc3n2CCN(C(=O)N2CCCC2)C3)CC1 | -14.55
32 | COCc1nccc(C2CCCN(Cc3ccccc3C#N)C2)n1 (stereo unspecified) | -3.966
33 | Cc1ccc(CN2CCCC(c3nnc(CN4CCCC4)n3C)C2)s1 (stereo unspecified) | 10.41
34 | Cc1cc(=O)[nH]c(=O)n1COCc1ccccc1 | 71.08
35 | O=C(C1CC1)N1CCC2(COCc3cnc(NCc4ccco4)nc32)C1 (stereo unspecified) | 107.6
36 | Cc1nn(C)c(C)c1C1CCCN1C(=O)c1ccc2c(c1)OCCO2 (stereo unspecified) | 107.2
